A short description of experiment [1]: NCI Yeast Anticancer Drug Screen. Data for the rad50 strain (AID 155).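 Further: 0% = growth of vehicle-only cultures of the same strain.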 To be noted: S. cerevisiae rad50 strain growth inhibition, hits give high values. The method in brief:
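Growth of the mutant yeast was measured after compound exposure and referenced to vehicle-treated cultures.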

The nature of experiment [2]: NCI Yeast Anticancer Drug Screen. Data for the mec2-1 strain (AID 157). Particulars: S. cerevisiae mec2-1 strain, hits give high values. The method in brief:
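Using mec2-1 yeast: add compound, measure growth, express inhibition versus vehicle-treated cultures.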

A short description of experiment [3]: NCI Yeast Anticancer Drug Screen. Data for the sgs1 mgt1 strain (AID 161).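 Further: 0% = growth of cultures given vehicle only.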 To be noted: S. cerevisiae sgs1 mgt1 strain, hits give high values. The method in brief:
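Growth of a repair-deficient yeast mutant was monitored after compound treatment and expressed as inhibition relative to vehicle-treated cultures.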

Experiment [4] in a line: NCI Yeast Anticancer Drug Screen. Data for the cln2 rad14 strain (AID 165).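 Further: 0% = growth equal to vehicle treated cultures.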 Particulars: S. cerevisiae cln2 rad14 strain, hits give high values. Summed up:
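Yeast strain cln2 rad14, bearing defects in cell cycle control and DNA repair, serves as the test system; values reflect growth inhibition compared with vehicle.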

Experiment [5] is described as follows: NCI Yeast Anticancer Drug Screen. Data for the bub3 strain (AID 167). Particulars: S. cerevisiae bub3 mutant strain, hits give high values. Summed up:
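Whole-cell yeast assay. The mutant strain was incubated with compounds, and growth inhibition was determined by comparison with vehicle-treated cells.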

A short description of experiment [6]: NCI Yeast Anticancer Drug Screen. Data for the mlh1 rad18 strain (AID 175). To be noted: S. cerevisiae mlh1 rad18 strain growth inhibition, hits give high values. Summed up: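 Steps: expose repair-defective yeast to compound; measure growth; express inhibition against vehicle-treated controls.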
Setting [7] is: at 5.0 µM (retest, dose inferred, filed as 0.5).
Setting [8] is: at 50.0 µM (retest, dose inferred, filed as 5.0).

Compounds without any hit were thinned out: in the full panel of roughly 79,000, 15% have a hit. A number with no mark means an inactive call. The source made the active and inactive calls. No stated cut-off is given here; in the data, active means growth inhibition above about 70%; inactive means the rest.

On to `CCOC(=O)C(=Cc1cccnc1C)C(=O)OCC`, for which the growth inhibition is 16% in experiment [1] (setting [7]); 1% in experiment [1] (setting [8]); 70.9% (active) in experiment [1] (at 50.0 µM); -3% in experiment [2] (setting [7]); 4% in experiment [2] (setting [8]); 51.7% in experiment [2] (at 50.0 µM). For the same molecule, the growth inhibition in experiment [3] (setting [7]) was 42%; in experiment [3] (setting [8]), 4%; in experiment [3] (at 50.0 µM) it was 60.7%; in experiment [4] (setting [7]), 16%; in experiment [4] (setting [8]), 27%; in experiment [4] (at 50.0 µM), 45.9%. In addition, the growth inhibition in experiment [5] (setting [7]) is -31%; in experiment [5] (setting [8]) it was -14%; in experiment [5] (at 50.0 µM) it was 73.2% (active); in experiment [6] (setting [7]), -8%; in experiment [6] (setting [8]), 1%; in experiment [6] (at 50.0 µM) it was 57.7%.
For the molecule `CC(C=O)Cc1ccccc1` (configuration not stated), the growth inhibition in experiment [1] (setting [7]) is 2%; in experiment [1] (setting [8]) it was -6%; in experiment [1] (at 50.0 µM), -8.9%; in experiment [2] (setting [7]), 5%; in experiment [2] (setting [8]), -1%; in experiment [2] (at 50.0 µM), -8.05%. Also, the growth inhibition in experiment [3] (setting [7]) is 3%; in experiment [3] (setting [8]), -4%; in experiment [3] (at 50.0 µM), -3.35%; in experiment [4] (setting [7]), -2%; in experiment [4] (setting [8]), -8%; in experiment [4] (at 50.0 µM), 37%. Also, the growth inhibition was -1% in experiment [5] (setting [7]); -4% in experiment [5] (setting [8]); 10.3% in experiment [5] (at 50.0 µM); -4% in experiment [6] (setting [7]); -8% in experiment [6] (setting [8]); -1.45% in experiment [6] (at 50.0 µM).
With `Oc1[nH]c2ccccc2c1N=NC(=S)N1CCCCCC1`, the growth inhibition in experiment [1] (setting [7]) is 6%; in experiment [1] (setting [8]), 98% (active); in experiment [1] (at 50.0 µM), 54.5%; in experiment [2] (setting [7]) it was -5%; in experiment [2] (setting [8]), 97% (active); in experiment [2] (at 50.0 µM), 72.2% (active). Moreover, the growth inhibition in experiment [3] (setting [7]) was -13%; in experiment [3] (setting [8]), 98% (active); in experiment [3] (at 50.0 µM), 83.2% (active); in experiment [4] (setting [7]), -17%; in experiment [4] (setting [8]), 98% (active); in experiment [4] (at 50.0 µM) it was 78.5% (active). In addition, the growth inhibition in experiment [5] (setting [7]) was -28%; in experiment [5] (setting [8]), 99% (active); in experiment [5] (at 50.0 µM), 87.1% (active); in experiment [6] (setting [7]), -8%; in experiment [6] (setting [8]), 98% (active); in experiment [6] (at 50.0 µM), 79.8% (active).
`COc1ccc(C(O)(c2ccccc2)c2ccccc2)cc1`: the growth inhibition is -5% in experiment [1] (setting [7]); 98% (active) in experiment [1] (setting [8]); 99.1% (active) in experiment [1] (at 50.0 µM); -4% in experiment [2] (setting [7]); 99% (active) in experiment [2] (setting [8]); 99% (active) in experiment [2] (at 50.0 µM). Also, the growth inhibition in experiment [3] (setting [7]) is -3%; in experiment [3] (setting [8]), 99% (active); in experiment [3] (at 50.0 µM), 99.2% (active); in experiment [4] (setting [7]), -5%; in experiment [4] (setting [8]), 92% (active); in experiment [4] (at 50.0 µM) it was 93.9% (active). In addition, the growth inhibition in experiment [5] (setting [7]) was 3%; in experiment [5] (setting [8]), 87% (active); in experiment [5] (at 50.0 µM), 99.5% (active); in experiment [6] (setting [7]) it was -6%; in experiment [6] (setting [8]) it was 98% (active); in experiment [6] (at 50.0 µM), 98.7% (active).
`Cc1nnc(NS(=O)(=O)c2ccc(N=Nc3cc(N=Nc4ccc(S(=O)(=O)Nc5nnc(C)s5)cc4)c4c(NC(=O)C(Cl)Cl)cccc4c3OC(=O)C(Cl)Cl)cc2)s1` (tested in a mixture with another compound): the growth inhibition in experiment [1] (setting [7]) is 90% (active); in experiment [1] (setting [8]), -11%; in experiment [1] (at 50.0 µM) it was 51.8%; in experiment [2] (setting [7]) it was 92% (active); in experiment [2] (setting [8]), 24%; in experiment [2] (at 50.0 µM) it was 53.6%. Moreover, the growth inhibition in experiment [3] (setting [7]) was 89% (active); in experiment [3] (setting [8]), -9%; in experiment [3] (at 50.0 µM) it was 69.5%; in experiment [4] (setting [7]), 90% (active); in experiment [4] (setting [8]), 6%; in experiment [4] (at 50.0 µM) it was 65.8%. Also, the growth inhibition is 91% (active) in experiment [5] (setting [7]); -3% in experiment [5] (setting [8]); 58.2% in experiment [5] (at 50.0 µM); 80% (active) in experiment [6] (setting [7]); -44% in experiment [6] (setting [8]); 79.5% (active) in experiment [6] (at 50.0 µM).
Take `NNc1c(F)c(F)c(-c2c(F)c(F)c(NN)c(F)c2F)c(F)c1F`: the growth inhibition is 42% in experiment [1] (setting [7]); 71% (active) in experiment [1] (setting [8]); 87.6% (active) in experiment [1] (at 50.0 µM); 38% in experiment [2] (setting [7]); 68% in experiment [2] (setting [8]); 89.2% (active) in experiment [2] (at 50.0 µM). Moreover, the growth inhibition in experiment [3] (setting [7]) was 23%; in experiment [3] (setting [8]) it was 98% (active); in experiment [3] (at 50.0 µM), 91.5% (active); in experiment [4] (setting [7]), 48%; in experiment [4] (setting [8]), 99% (active); in experiment [4] (at 50.0 µM), 89.8% (active). Further, the growth inhibition is 43% in experiment [5] (setting [7]); 98% (active) in experiment [5] (setting [8]); 90.1% (active) in experiment [5] (at 50.0 µM); 39% in experiment [6] (setting [7]); 59% in experiment [6] (setting [8]); 86.8% (active) in experiment [6] (at 50.0 µM).
For the molecule `CCOC(=O)Oc1ccc(C)cc1[N+](=O)[O-]`, the growth inhibition in experiment [1] (setting [7]) is -1%; in experiment [1] (setting [8]), 13%; in experiment [1] (at 50.0 µM) it was 67.6%; in experiment [2] (setting [7]), -4%; in experiment [2] (setting [8]), 1%; in experiment [2] (at 50.0 µM), 31.1%. In addition, the growth inhibition is -1% in experiment [3] (setting [7]); 2% in experiment [3] (setting [8]); 47.5% in experiment [3] (at 50.0 µM); 2% in experiment [4] (setting [7]); 12% in experiment [4] (setting [8]); 55.6% in experiment [4] (at 50.0 µM). Moreover, the growth inhibition in experiment [5] (setting [7]) was -1%; in experiment [5] (setting [8]), 4%; in experiment [5] (at 50.0 µM), 23.6%; in experiment [6] (setting [7]), -3%; in experiment [6] (setting [8]), 20%; in experiment [6] (at 50.0 µM), 88.3% (active).
With `CCOC(=O)Cc1nc2ccccc2s1`, the growth inhibition in experiment [1] (setting [7]) was 3%; in experiment [1] (setting [8]) it was 100% (active); in experiment [1] (at 50.0 µM) it was 99.2% (active); in experiment [2] (setting [7]), 2%; in experiment [2] (setting [8]), 100% (active); in experiment [2] (at 50.0 µM), 99.6% (active). Moreover, the growth inhibition was 6% in experiment [3] (setting [7]); 99% (active) in experiment [3] (setting [8]); 99.5% (active) in experiment [3] (at 50.0 µM); 6% in experiment [4] (setting [7]); 98% (active) in experiment [4] (setting [8]); 99.2% (active) in experiment [4] (at 50.0 µM). For the same molecule, the growth inhibition was 9% in experiment [5] (setting [7]); 99% (active) in experiment [5] (setting [8]); 98.8% (active) in experiment [5] (at 50.0 µM); 2% in experiment [6] (setting [7]); 99% (active) in experiment [6] (setting [8]); 99.3% (active) in experiment [6] (at 50.0 µM).
For the molecule `Cc1c(N=Nc2c(S(=O)(=O)O)cc3cc(S(=O)(=O)O)c(N=Nc4c(C)n(C)n(-c5ccccc5)c4=O)c(O)c3c2O)c(=O)n(-c2ccccc2)n1C`, the growth inhibition is -20% in experiment [1] (setting [7]); -13% in experiment [1] (setting [8]); 3.25% in experiment [1] (at 50.0 µM); -18% in experiment [2] (setting [7]); -31% in experiment [2] (setting [8]); 32.8% in experiment [2] (at 50.0 µM). For the same molecule, the growth inhibition is -7% in experiment [3] (setting [7]); 26% in experiment [3] (setting [8]); 4.15% in experiment [3] (at 50.0 µM); 7% in experiment [4] (setting [7]); 8% in experiment [4] (setting [8]); 36.4% in experiment [4] (at 50.0 µM). Further, the growth inhibition in experiment [5] (setting [7]) is -19%; in experiment [5] (setting [8]) it was -11%; in experiment [5] (at 50.0 µM), -29.4%; in experiment [6] (setting [7]) it was 5%; in experiment [6] (setting [8]) it was -7%; in experiment [6] (at 50.0 µM), -6.6%.
